The nature of test [1]: optical density shifts of acrAB sulA E. coli – strain DRC41, OD650, 48 h, E. coli filamentation inducer project, primary screen (AID 1152).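 Further: E. coli MC1000 strain DRC41 lacking acrAB efflux pump and sulA.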 The conditions noted are these: higher = more signal, called active from +8 up or from −8 down.
A short description of test [2]: probe aLefty1 binding on compound microarray – biochemical, small-molecule microarray, 635/667 nm fluorescence, primary screen (AID 1153).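 Further: score merges spot fluorescence with signal-to-noise ratio from the scanned slide images.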 Conditions: higher = more signal.
Test [3] can be described thus: plasmodial surface anion channel blockers, osmotic lysis – cell-based, P. falciparum Indochina, OD700, 1 h, primary screen (AID 1154). Conditions: P. falciparum Indochina infected RBC osmotic lysis, higher = more signal, called active from +8 up or from −8 down.
Test [4] in a line: plasmodial surface anion channel blockers, osmotic lysis – cell-based, P. falciparum Indochina, OD700, 2 h, primary screen (AID 1155).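 Further: lysis reports solute entry through the parasite surface anion channel PSAC.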 Conditions: P. falciparum Indochina infected erythrocytes, higher = more signal, called active from +8 up or from −8 down.
Test [5] is described as follows: changes in parasitized red cell lysis, either direction – P. falciparum Indochina, OD700, 3 h, PSAC antagonist project, primary screen (AID 1156). The conditions noted are these: P. falciparum-infected erythrocytes, osmotic lysis, higher = more signal, called active from +8 up or from −8 down.
A short description of test [6]: plasmodial surface anion channel blockers, osmotic lysis – cell-based, P. falciparum Indochina, OD700, 18 h, primary screen (AID 1157). The conditions noted are these: P. falciparum Indochina infected erythrocytes, osmotic lysis OD700, 18 h; higher = more signal, called active from +8 up or from −8 down.
A short description of test [7]: S6 kinase pathway phospho-S6 level changes – cell-based, A549, cytoblot, luminescence, serum-stimulated, primary screen (AID 1158).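 Further: serum-stimulated A549 lung adenocarcinoma cells; signal is phosphorylated S6 detected by cytoblot immunostaining with HRP secondary.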 Conditions: 5 h, higher = more signal.
For test [8], the target named is NADPH oxidase 2 (Homo sapiens) (UniProt P04839). In words: compounds shifting NOX2 Amplex Red fluorescence – cell-based, HEK293-NOX2, PMA-stimulated, NOX inhibitor project, primary screen (AID 1159). Further: test concentration not given here. Conditions: 45 min, higher = more signal, called active from +8 up or from −8 down.
The target in test [9] is NADPH oxidase 4 (Homo sapiens) (UniProt Q9NPH5). Description: compounds shifting NOX4 Amplex Red fluorescence – cell-based, HEK293-NOX4, tetracycline-induced, NOX inhibitor project, primary screen (AID 1160). The conditions noted are these: HEK293-NOX4, Amplex Red H2O2 fluorescence, 45 min; higher = more signal, called active from +8 up or from −8 down.
The target in test [10] is NADPH oxidase 5 (Homo sapiens) (UniProt Q96PH1). In words: compounds shifting NOX5 Amplex Red fluorescence – cell-based, HEK293-NOX5, NOX inhibitor project, primary screen (AID 1161). Conditions: HEK293-NOX5, ionomycin, 45 min, higher = more signal.
A short description of test [11]: compound effects on lung adenocarcinoma cell viability – A549, calcein-AM fluorescence, 48 h, basal, profiling panel (AID 1162). Further: test concentration not given here. The conditions noted are these: higher = more signal.
A short description of test [12]: compound effects on differentiated 3T3-L1 adipocyte viability – cell-based, 3T3-L1 adipocytes, calcein-AM fluorescence, 48 h, basal, profiling panel (AID 1163). Further: test concentration not given here. Conditions: 3T3-L1 adipocytes viability, higher = more signal.
A short description of test [13]: compound effects on hepatocellular carcinoma cell viability – HepG2, calcein-AM fluorescence, 48 h, basal, profiling panel (AID 1164). Further: test concentration not given here. The conditions noted are these: higher = more signal.
The nature of test [14]: compound effects on multiple myeloma cell viability – MM1S, calcein-AM fluorescence, 48 h, basal, profiling panel (AID 1165). Further: test concentration not given here. Conditions: higher = more signal.
A short description of test [15]: calcein-AM signal in unstimulated myeloma cells – cell-based, calcein-AM fluorescence, 48 h, PK04 Diversity Set, profiling panel (AID 1166).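 Further: cells grown under basal conditions without added stimulus; test concentration not given here.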 The conditions noted are these: RPMI8226 myeloma viability, higher = more signal.
Test [16] in a line: JC-1 mitochondrial signal, unstimulated HepG2 cells – cell-based, JC-1 fluorescence, 24 h, 100 nL compound, profiling panel (AID 1167). Further: test concentration not given here. Conditions: HepG2 mitochondrial potential, higher = more signal.
Test [17] is described as follows: JC-1 mitochondrial signal, unstimulated adipocytes – cell-based, JC-1 fluorescence, 3T3-L1 adipocytes, 24 h, 100 nL compound, profiling panel (AID 1168). Further: test concentration not given here. The conditions noted are these: JC-1 mitochondrial fluorescence, higher = more signal, called active from +8 up or from −8 down.
Test [18] can be described thus: JC-1 mitochondrial signal, unstimulated myeloma cells – cell-based, JC-1 fluorescence, RPMI8226, 24 h, 100 nL compound, profiling panel (AID 1169). Further: test concentration not given here. Conditions: JC-1 mitochondrial potential fluorescence, higher = more signal.
Test [19] is described as follows: JC-1 mitochondrial signal, unstimulated MM1S myeloma – cell-based, JC-1 fluorescence, 24 h, 100 nL compound, profiling panel (AID 1170). Further: test concentration not given here. Conditions: MM1S mitochondrial potential, higher = more signal.
Test [20] in a line: resazurin metabolic signal in A549 cells – cell-based, resazurin fluorescence, 24 h, PK04 Diversity Set, profiling panel (AID 1171). Further: test concentration not given here. Conditions: A549 viability, higher = more signal, called active from +8 up or from −8 down. A general note: Alamar Blue is a resazurin reagent that responds to reducing activity.

Results on 9 molecules are retold here after PubChem BioAssay.

SMILES strings stand for the structures. The source made the active and inactive calls.

NADPH oxidase 4 (Homo sapiens), sequence (Q9NPH5 whole entry, looked up): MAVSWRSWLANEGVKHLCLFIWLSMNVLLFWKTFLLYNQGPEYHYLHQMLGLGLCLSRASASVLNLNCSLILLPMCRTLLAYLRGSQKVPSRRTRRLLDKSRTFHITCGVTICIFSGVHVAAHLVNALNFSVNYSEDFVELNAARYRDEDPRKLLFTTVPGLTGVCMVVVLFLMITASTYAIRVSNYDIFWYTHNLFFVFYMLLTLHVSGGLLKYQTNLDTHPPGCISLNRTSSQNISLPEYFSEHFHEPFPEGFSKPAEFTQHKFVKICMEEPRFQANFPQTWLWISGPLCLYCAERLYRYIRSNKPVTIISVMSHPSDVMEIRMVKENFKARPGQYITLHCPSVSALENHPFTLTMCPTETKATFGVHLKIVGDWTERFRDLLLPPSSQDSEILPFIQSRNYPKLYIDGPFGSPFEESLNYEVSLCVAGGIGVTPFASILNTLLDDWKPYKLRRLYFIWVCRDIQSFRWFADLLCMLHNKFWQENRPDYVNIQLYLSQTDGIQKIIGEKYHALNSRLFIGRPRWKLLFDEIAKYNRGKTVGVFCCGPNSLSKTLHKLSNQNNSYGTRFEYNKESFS
NADPH oxidase 2 (Homo sapiens), sequence (P04839 whole entry, looked up): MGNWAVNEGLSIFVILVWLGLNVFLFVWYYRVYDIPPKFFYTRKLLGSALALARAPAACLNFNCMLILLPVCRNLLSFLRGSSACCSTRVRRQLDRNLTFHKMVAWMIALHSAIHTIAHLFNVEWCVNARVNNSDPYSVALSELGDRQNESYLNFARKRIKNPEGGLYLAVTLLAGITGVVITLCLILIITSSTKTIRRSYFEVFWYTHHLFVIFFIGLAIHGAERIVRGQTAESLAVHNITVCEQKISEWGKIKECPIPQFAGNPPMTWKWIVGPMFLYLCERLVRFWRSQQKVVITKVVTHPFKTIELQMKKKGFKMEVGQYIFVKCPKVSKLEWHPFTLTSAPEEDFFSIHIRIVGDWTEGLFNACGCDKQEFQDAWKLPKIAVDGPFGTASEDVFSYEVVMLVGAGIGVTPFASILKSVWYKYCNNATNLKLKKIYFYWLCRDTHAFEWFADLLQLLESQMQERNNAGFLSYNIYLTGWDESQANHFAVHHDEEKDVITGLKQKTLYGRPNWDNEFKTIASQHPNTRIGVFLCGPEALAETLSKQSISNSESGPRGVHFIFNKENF
NADPH oxidase 5 (Homo sapiens), sequence (Q96PH1 whole entry, looked up): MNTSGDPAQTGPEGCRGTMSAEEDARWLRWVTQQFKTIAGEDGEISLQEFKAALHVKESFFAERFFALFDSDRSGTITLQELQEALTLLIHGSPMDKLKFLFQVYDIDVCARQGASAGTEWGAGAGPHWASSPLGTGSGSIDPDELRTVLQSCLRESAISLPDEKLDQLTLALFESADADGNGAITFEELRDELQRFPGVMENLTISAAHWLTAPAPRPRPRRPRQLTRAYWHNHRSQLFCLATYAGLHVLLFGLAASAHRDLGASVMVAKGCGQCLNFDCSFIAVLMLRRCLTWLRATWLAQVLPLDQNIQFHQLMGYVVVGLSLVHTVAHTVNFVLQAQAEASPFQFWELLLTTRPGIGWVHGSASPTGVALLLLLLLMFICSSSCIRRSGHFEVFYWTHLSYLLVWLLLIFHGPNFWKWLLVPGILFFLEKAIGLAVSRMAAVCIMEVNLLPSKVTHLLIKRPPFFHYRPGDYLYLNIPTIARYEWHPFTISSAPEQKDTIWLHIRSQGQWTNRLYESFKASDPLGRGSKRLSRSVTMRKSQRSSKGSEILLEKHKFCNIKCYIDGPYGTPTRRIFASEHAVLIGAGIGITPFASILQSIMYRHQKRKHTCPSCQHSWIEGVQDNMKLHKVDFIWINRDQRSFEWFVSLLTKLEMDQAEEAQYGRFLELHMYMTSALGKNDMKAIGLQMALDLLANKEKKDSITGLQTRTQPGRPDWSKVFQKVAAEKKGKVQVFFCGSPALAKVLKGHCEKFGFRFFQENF

With `C=CCOC(=O)[C@@H]1[C@H]2C(=O)O[C@H](c3ccccc3)[C@H](c3ccccc3)N2[C@H](c2ccc(OCCOC(=O)[C@H]3C[C@H]4C(=O)N[C@@H](CCCCN(C)C)C(=O)N4[C@H]3c3ccc(O)cc3)cc2)[C@@]12C(=O)Nc1ccc(I)cc12`, the z-score in test [1] is -1.09 (inactive); in test [3], -0.202 (inactive); in [4], 0.422 (inactive); in test [5] it was 3.69 (inactive); in test [6], -0.116 (inactive); in test [7], -1.34. Further, the z-score is 1.6 (inactive) in test [8]; 0.182 (inactive) in test [9]; 0.946 in test [10]; -0.191 in test [11]; -0.357 in test [12]; 0.278 in test [13]. Besides, the z-score in [14] is -0.644; in test [15], -1.11; in test [16], 0.309; in test [17] it was 1.33 (inactive); in test [18], -0.35; in [19], -0.933. Further, in test [20], the z-score was 0.923 (inactive). Besides, in test [2], the composite z-score is 0.0313.

`CC(C)NC(=O)[C@@H]1c2ccccc2C(=O)N(Cc2ccc(OC(F)(F)F)cc2)[C@H]1c1ccc(CO)cc1`: the z-score in test [1] was -0.376 (inactive); in test [3], 2.18 (inactive); in test [4] it was -0.0655 (inactive); in test [5], 2.65 (inactive); in test [6] it was 0.179 (inactive); in [7] it was -0.065. Also, the z-score in [8] is 0.412 (inactive); in [9], -0.27 (inactive); in test [10], 1.87; in [11], 0.531; in test [12], 1.34; in test [13] it was -0.315. Further, the z-score in test [14] is 1.09; in test [15], -1.85; in test [16] it was 2.18; in test [17] it was -1.32 (inactive); in test [18], 0.24; in test [19] it was -0.498. The z-score in test [20] was 0.0746 (inactive). In [2], this molecule came in with a composite z-score of 1.24.

Turning to `COc1ccc([Si](C)(C)[C@H]2[C@H](CC(=O)N3Cc4ccccc4C[C@H]3CO)O[C@@]3(C(=O)N(C)c4ccccc43)[C@@H]2C)cc1`, the z-score in test [1] was -0.614 (inactive); in [3], 13.2 (active); in [4], 1.16 (inactive); in [5] it was 2.37 (inactive); in test [6] it was -0.925 (inactive); in [7] it was 0.867. Further, the z-score in test [8] was -3.27 (inactive); in test [9], -1.45 (inactive); in [10] it was -1.91; in [11], -0.962; in [12], 1.43; in test [13] it was -1.42. The z-score is -2.67 in test [14]; -4.05 in [15]; -0.592 in [16]; -0.0846 (inactive) in test [17]; -1.1 in test [18]; -0.748 in test [19]. The z-score in [20] is -0.299 (inactive). The same molecule came in with a composite z-score in [2] of 0.384.

For `CC(C)NC(=O)[C@@]1(C)c2ccccc2C(=O)N(Cc2ccccc2)[C@H]1c1ccc(CO)cc1`, the z-score in test [1] is 1.31 (inactive); in test [3] it was 4.68 (inactive); in [4], -0.883 (inactive); in [5], -0.171 (inactive); in test [6], -0.851 (inactive); in [7], 1.64. Besides, the z-score in test [8] was -1.34 (inactive); in test [9], 0.485 (inactive); in [10], 0.872; in test [11] it was 0.389; in test [12], 0.714; in [13] it was 1.41. Further, the z-score in [14] was 0.579; in test [15], 0.38; in [16], 2.88; in test [17], 1.49 (inactive); in [18] it was -0.197; in [19], 1.02. Also, in test [20], the z-score is -0.268 (inactive). Moreover, the composite z-score in [2] was -0.0796.

On to `CCCCCC1=C2CNC(CC(C)C)(C(=O)OC)C=C2C(C)C1=O` (stereo not given), for which the z-score in test [1] is -1.07 (inactive); in test [3], 1.5 (inactive); in [4], -0.602 (inactive); in test [5], 0.836 (inactive); in test [6], 0.347 (inactive); in test [7] it was -0.245. Also, the z-score was -0.0792 (inactive) in test [8]; -0.636 (inactive) in [9]; -2.61 in [10]; -0.659 in test [11]; -0.707 in test [12]; 0.468 in test [13]. Further, the z-score in [14] is -0.227; in test [15] it was -1.12; in [16] it was 0.745; in test [17] it was -1.21 (inactive); in test [18], -0.324; in test [19], -1.53. Further, the z-score in test [20] was -0.683 (inactive). The same molecule showed a composite z-score in test [2] of 0.172.

Consider `CC1CC/C=C\[C@H]2OC34C=CCN(Cc5ccccc5)C(=O)[C@H]3N(CCCCCCO)C(=O)[C@@H]4C2C(=O)O1` (stereo not given in full), for which the z-score in test [1] is 0.528 (inactive); in test [3], -0.107 (inactive); in test [4], 0.179 (inactive); in test [5], 0.731 (inactive); in [6] it was 0.111 (inactive); in test [7] it was 1.98. For the same molecule, the z-score in test [8] is 1.71 (inactive); in test [9], 0.185 (inactive); in [10], 2.2; in [11], 1.3; in test [12] it was 0.221; in [13], 0.881. Moreover, the z-score in [14] is 1.41; in [15], 0.0497; in test [16], 0.0727; in test [17], -0.0479 (inactive); in test [18], 0.62; in test [19] it was 1.34. Besides, in [20], the z-score is 0.919 (inactive). The composite z-score in [2] came to 0.0249.

`C=CCNC(=O)[C@@H]1[C@H]2C(=O)O[C@H](c3ccccc3)[C@H](c3ccccc3)N2[C@H](c2ccc(OCCO)cc2)[C@@]12C(=O)Nc1ccc(C#CC3(O)CCCCCC3)cc12`: the z-score in test [1] was 0.668 (inactive); in test [3] it was 4.16 (inactive); in [4], 0.444 (inactive); in [5], 1.02 (inactive); in [6], -0.882 (inactive); in [7], 1.35. Besides, the z-score is 0.385 (inactive) in test [8]; -1.05 (inactive) in test [9]; -1.63 in [10]; -0.134 in [11]; 1.84 in [12]; -1.39 in test [13]. Moreover, the z-score in test [14] was -1.29; in test [15] it was -2.43; in test [16], -1.16; in test [17], -0.848 (inactive); in test [18], -0.862; in test [19], -0.962. For the same molecule, the z-score in test [20] is 0.355 (inactive). Moreover, the composite z-score in [2] is 0.239.

In the case of `C=C(CCCC)/C(=C/C[C@H](OC(=O)c1ccncc1)c1ccccc1OCCO)c1cc(C(=O)OC)ccc1OC`, the z-score is 0.0839 (inactive) in test [1]; 23.6 (active) in test [3]; 6.35 (inactive) in test [4]; 3.84 (inactive) in test [5]; 1.44 (inactive) in test [6]; -0.166 in test [7]. Besides, the z-score in [8] was 0.559 (inactive); in test [9], -0.48 (inactive); in test [10], -1.67; in test [11] it was -0.0906; in test [12], 0.503; in test [13], -0.629. Also, the z-score in [14] is -3.29; in [15], -1.82; in test [16], 2.06; in test [17], -0.292 (inactive); in test [18], -0.262; in test [19] it was 0.732. The z-score in test [20] was 0.613 (inactive). The molecule also came in with a composite z-score in [2] of 0.165.

Regarding `CCC(CC)C(O)C1C=CC2C(=O)N(c3ccccc3)C(=O)C2N1Nc1ccccc1F` (stereo not given), the z-score was -0.372 (inactive) in [1]; 0.834 (inactive) in [3]; 0.412 (inactive) in [4]; 0.164 (inactive) in test [5]; 0.584 (inactive) in test [6]; -0.364 in [7]. In addition, the z-score in test [8] is 0.223 (inactive); in test [9], -0.0786 (inactive); in test [10], -0.39; in [11] it was 0.21; in [12], 0.561; in [13] it was 1.09. The z-score in test [14] is 1.38; in [15], 0.523; in test [16], 0.387; in test [17], -0.147 (inactive); in test [18], -0.231; in [19], -0.817. In test [20], the z-score was 0.0513 (inactive). Further, the composite z-score in [2] was 0.0315.
